Measurements published in PubChem BioAssay AID624300 (Southern Research Specialized Biocontainment Screening …, 2012).
Out of some 2,400 compounds screened, about 360 (15%) were called active.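 The calls were made as follows: active = viability falls under 70% at one or more tested concentrations, taken as toxicity; inactive = viability stays over 70% at every dose.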 A selection follows. Entries with a potency or affinity are not part of this list.

assay: HeLa cell cytotoxicity, dose response, cytotoxicity control for MgcRacGAP inhibitor project (AID 624300); settings: CellTiter-Glo luminescence, 24 h; series mostly up to 100 µM

Structure (SMILES)	outcome
COc1cccc(Nc2ccc(N3CCCCC3)cc2)c1OC	inactive
C=CCNC(=S)N1CCN(Cc2ccc3c(c2)OCO3)CC1	inactive
CCOc1ccc(C2NC(=O)C(C#N)=C(S)N2c2ccc(C)cc2)cc1OC (configuration not stated)	inactive
COc1ccc(NC(=O)Nc2ccc(N(C)C)cc2)cc1	inactive
CN(CCCCCCN(C)Cc1ccccc1O)Cc1ccccc1O	inactive
CCCc1c(C)[nH]c2ccc(C(=O)O)cc2c1=S	inactive
Nc1nc(Sc2ccc([N+](=O)[O-])c3nonc23)c2[nH]cnc2n1	inactive
CCOC(=O)c1c(/N=C/C2=C(O)CCCC2=O)sc(C)c1C	inactive
O=C(O)c1cccc(-n2sc3ccccc3c2=O)c1	inactive
Clc1ccccc1-c1nc(/C=N/N2CCOCC2)c2ccccn12	inactive
O=C(CN1CCc2ccccc2C1)Nc1ccccc1C(F)(F)F	inactive
O=C(N/N=C/c1ccc(O)cc1)c1csc2c1CCCC2	inactive
Oc1ccc(-c2nccs2)cc1	inactive
CCN=c1scc(C)n1/N=C/c1cc(Br)c(O)c(OC)c1	inactive
Cc1cc(=O)[nH]c2c(N=Nc3ccc(O)cc3)c(N)nn12	inactive
CC1(C)CC(=O)C2=C(C1)Nc1ccccc1S2	inactive
COc1cccc(/C=N/n2c(-c3n[nH]c4c3CCC4)n[nH]c2=S)c1O	inactive
O=C1CCC(C2CCc3cc(O)ccc3C2)C1 (configuration not stated)	inactive
CCOc1ccccc1CN1CCC(N2CCOCC2)CC1	inactive
CC(C)CC(=O)N1CCN(Cc2cccc([N+](=O)[O-])c2)CC1	inactive
CCOc1cc(/C=N/NC(=O)CCc2n[nH]c(=O)[nH]c2=O)ccc1O	inactive
Oc1ccc(-c2csc(-c3cccnc3)n2)cc1O	inactive
COc1ccc(-c2cn[nH]c2-c2ccc(O)cc2O)cc1OC	inactive
S=c1[nH]nc(-c2cccnc2)n1/N=C/c1cccs1	inactive

Structure (SMILES)	outcome
COc1cc2cc(-c3ccc(O)cc3O)nc(C)c2cc1OC	inactive
COc1ccc(C2NC(=O)C(C#N)=C(S)N2c2ccc(C)cc2)cc1OC (configuration not stated)	inactive
N#CC1(Nc2ccc(-c3ccc(NC4(C#N)CCCC4)cc3)cc2)CCCC1	inactive
Nc1ccc(N2CCCCC2)c(Cl)c1	inactive
Cc1cccc(NC2=C(C#N)C(=O)NC3(CCCC3)S2)c1	inactive
COC(=O)C1=C(C)N(CC2CCCO2)C(=O)/C1=C\c1ccc(O)cc1 (configuration not stated)	inactive
CCOc1cc(/C=C2/N=C(C)C(C(=O)OC)=C2O)ccc1O	inactive
COc1cc(-c2nc3cnccn3c2Nc2c(C)cccc2C)ccc1O	inactive
COc1cc(-c2nc3ccccn3c2/N=C/c2cc(OC)c(O)cc2Cl)ccc1O	inactive
Cc1ccccc1CN(C)CCc1ccccn1	inactive
Cc1nc(S/C(=C\c2ccc(-c3ccc(C(=O)O)c(Cl)c3)o2)C(=O)O)n[nH]1	inactive
Cc1ccc(S(=O)(=O)/N=S(/c2ccccc2)C(C)C)cc1 (configuration not stated)	inactive
O=C1c2ccccc2C(=O)C1c1ccc(O)cc1	inactive
Cc1ccc(S(=O)(=O)Nc2ccc(N(C)C)cc2)cc1	inactive
Oc1ccc(N=Nc2ccccc2)cc1	inactive
COc1cc2c(cc1OC)C(c1cc(Br)c(OC)c(OC)c1)CC(=O)N2 (configuration not stated)	inactive
CN(C)c1ccc(NC(=O)c2cccc(N3C(=O)C4C5C=CC(C5)C4C3=O)c2)cc1 (configuration not stated)	inactive
CC(C(=O)NC(=O)NC1CCCCC1)N1CCN(c2ccc(O)cc2)CC1 (configuration not stated)	inactive
COc1ccc(N[C@@H]2CCN3C(=O)c4ccccc4[C@@H]3C[C@H]2O)cc1	inactive
N#CC1=C(S)N(c2ccccc2)C(c2ccc(-c3cccc(Cl)c3)o2)NC1=O (configuration not stated)	inactive
COc1ccccc1N1CCN(CCCOc2ccc(F)cc2)CC1	inactive
Cc1cccc(-c2n[nH]c(=S)n2/N=C/c2ccco2)c1	inactive
COc1ccc(CNc2ccc(N3CCN(C(C)=O)CC3)cc2)cc1OC	inactive
COc1cc(CNc2ccc(N3CCOCC3)cc2)cc(Br)c1OC	inactive

Structure (SMILES)	outcome
CCOc1cc(CNc2ccc(N3CCOCC3)cc2)cc(Br)c1OCC	inactive
CCOc1cc(CNc2ccc3c(c2)OCCO3)cc(Br)c1OCC(N)=O	inactive
O=C(Cn1cnc([N+](=O)[O-])n1)N/N=C/c1ccc(O)cc1O	inactive
O=S(=O)(c1ccccc1)N1N=C(c2ccc(O)cc2)CC1c1ccco1 (configuration not stated)	inactive
CN(C)c1ccc(NC(=O)c2ccc3nsnc3c2)cc1	inactive
O=C(c1ccccc1)N1CCN(C2CCCCC2)CC1	inactive
COc1ccc(/C=N/n2c(-c3n[nH]c4c3CCC4)n[nH]c2=S)c(OC)c1OC	inactive
Nc1n[nH]c(N)c1N=Nc1ccc2c(c1)OCO2	inactive
O=C(CSc1ccc2ccccc2c1)N1CCN(c2ccc(O)cc2)CC1	inactive
Oc1ccc(NC(=S)N=Nc2c(O)[nH]c3ccccc23)cc1	inactive
Oc1ccc(NC(=S)Nc2ccc(F)cc2)cc1	inactive
Oc1ccc(N2CCN(Cc3cc4c(cc3Br)OCCO4)CC2)cc1	inactive
CC1CCN(CC(=O)Nc2ccc(S(=O)(=O)NC3CC3)cc2)CC1	inactive
Cc1ccc(NC(=O)NC(=O)CN2CCN(c3ccc(O)cc3)CC2)c(C)c1	inactive
CN(c1ccc(O)cc1)c1nc(-c2cccs2)cs1	inactive
COc1ccc(CNC(=O)CN(C)Cc2ccc(C(C)(C)C)cc2)cc1	inactive
CN1CCN(C=NC2=NN(c3cccc(C(F)(F)F)c3)CC2)CC1	inactive
CCOC(=O)c1[nH]c(=S)n(Cc2ccccc2)c1C(=O)OCC	inactive
CN(C)c1ccc(NC(=O)COC(=O)c2ccc3c(c2)OCO3)cc1	inactive
COC(=O)C1CCN(C(=O)COC(=O)/C=C/c2ccc(O)c(OC)c2)CC1	inactive
CSc1nc(/C=C2\C=Nc3ccccc32)c(O)n1C	inactive
CCOC(=O)C1CCCN(C(=S)Nc2ccc(Nc3ccccc3)cc2)C1 (configuration not stated)	inactive
CN(C)c1ccc(-n2cccc2/C=C/[N+](=O)[O-])cc1	inactive
COc1ccc(-n2cnc(=S)[nH]c2=S)cc1	inactive

Structure (SMILES)	outcome
COc1ccc(NC2CCCN(C(=O)c3ccccc3-c3ncc[nH]3)C2)cc1 (configuration not stated)	inactive
CCN1CCN(CCOc2cccc(Cl)c2Cl)CC1	inactive
COc1ccc(NC(=O)c2cc3ccc(O)cc3o/c2=N\O)cc1	inactive
Cc1sc2ncnc(Nc3ccc(O)cc3)c2c1C	inactive
CCN(CC)S(=O)(=O)c1cccc(C(=O)N/N=C/c2ccc(OC)c(O)c2)c1	inactive
Cc1c(O)ccc2c3c(c(=O)oc12)CCCC3	inactive
Cc1ccc2c(c1)C(C)CC(C)(C)N2C(=O)CN1CCN(C)CC1 (configuration not stated)	inactive
O=c1c(-c2cccc(Cl)c2)c[nH]n1-c1ccccc1	inactive
O=c1c(-c2ccccc2Cl)c[nH]n1-c1ccccc1	inactive
Cc1ccc(OC(=O)CCC(=O)Nc2ccc(C)c(C)c2)cc1	inactive
COc1cc(/C=C/C(=O)OCC(=O)NC(=O)NC(C)C)ccc1O	inactive
COc1ccc(N2CCN(C(=O)CCCn3nnnc3CN3CCOCC3)C(C)C2)cc1 (configuration not stated)	inactive
O=C1/C(=C\c2ccc(O)cc2)SC(=S)N1/N=C/c1ccc(O)cc1	inactive
Cc1cc(O)ccc1N=Cc1c(C(F)(F)F)[nH][nH]c1=O	inactive
Nc1ccc2c(c1)OCCOCCOCCOCCOCCO2	inactive
Oc1ccccc1CNc1ccc2c(c1)OCCO2	inactive
Nc1ccc2nc(CCCCc3nc4ccccc4[nH]3)[nH]c2c1	inactive
CCOC(=O)c1cc(NCc2cccs2)ccc1N1CCOCC1	inactive
CN1CCN(/N=C/c2nc(-c3ccccc3)n3ccccc23)CC1	inactive
CN(C)c1ccc(Nc2ccc([N+](=O)[O-])cn2)cc1	inactive
c1cc(CNc2ccc3c(c2)OCCO3)ccn1	inactive
Cc1ccc(CN2CCN(Cc3ccco3)CC2)cc1	inactive
CN1CCCN(Cc2ccccc2C(F)(F)F)CC1	inactive
Cc1ccc(NC(=O)CN(C)C2CCCCC2)cc1Cl	inactive

Structure (SMILES)	outcome
CN1C(=O)NC(c2ccc(O)cc2)C2=C1CN(c1ccc(O)cc1)C2=O (configuration not stated)	inactive
COc1ccc(/C=N/NC(=O)c2cccc(S(=O)(=O)N3CCCC3)c2)cc1O	inactive
CN(C)c1cc(NC(=O)CN2CCCC2)c2ccccc2n1	inactive
CCOc1ccc(CNC2CCCc3ccccc32)cc1 (configuration not stated)	inactive
Nc1ccn([C@@H]2O[C@H](CNCC3=CCOc4ccc(O)cc43)[C@@H](O)[C@H]2O)c(=O)n1	inactive
O=C(c1ccccc1)c1ccc(C(=O)N2CCN(c3ccc(O)cc3)CC2)cc1	inactive
O=C(c1cc(C2CC2)nn1-c1ccccc1)N1CCN(c2ccc(O)cc2)CC1	inactive
O=C(CN1CCCCCC1)Nc1nc2ccccc2s1	inactive
Cc1ccc(NC(=O)CN2CCC(Cc3ccccc3)CC2)cc1S(=O)(=O)N(C)C	inactive
Cn1c(N2CCOCC2)c(/C=N/O)c2ccccc21	inactive
CN(C)/N=C/c1ccc(N2CCOCC2)cc1	inactive
COc1ccc(NC(=S)NNS(=O)(=O)c2ccc3ccccc3c2)c(OC)c1	inactive
O=C(NC(=S)N1CCN(c2ccc(O)cc2)CC1)c1ccco1	inactive
COc1cccc(N2CC(C(=O)Oc3ccc4ccccc4c3)CC2=O)c1 (configuration not stated)	inactive
COc1ccc(Cn2nnnc2C(c2cccnc2)N2CCN(c3ccc(O)cc3)CC2)cc1 (configuration not stated)	inactive
CC1(C)CC(=O)C=C(Nc2ccc(O)cc2)C1	inactive
CC1(C)CC(=O)C(C=Nc2ccc(O)cc2)=C(O)C1	inactive
Cc1ccc(/C=N/Nc2ccc(Cl)c(C(=O)O)c2)s1	inactive
CCN(CC(=O)Nc1ccc(S(=O)(=O)N2CCCC2)cc1)CC(=O)Nc1cccc(OC)c1	inactive
Nc1cc(SCc2ccc([N+](=O)[O-])cc2)ncn1	inactive
O=[N+]([O-])c1ccc(Oc2cccc3cccnc23)c([N+](=O)[O-])c1	inactive
